84 compounds from ChEMBL document CHEMBL4888484, “Replenishing the malaria drug discovery pipeline: Screening and hit evaluation of the MMV Hit Generation Library 1 (HGL1) against asexual blood stage Plasmodium falciparum ,using a nano luciferase reporter read-out” (2022) can be followed below.

Each structure is given as a SMILES string. The whole screen tested about 150,000 compounds, of which about 540 (0.36%) showed an effect of 50% or more. The full list was thinned out, with strong results kept by preference.

The term % Inhibition denotes the relative decrease from the control value, in per cent.

This assay relates to Plasmodium falciparum. The assay can be described thus: Primary screen in NF54 nanoGlo assay, in single point, at 2uM, 72h; a lower Z score goes with more inhibition. Format: functional, Erythrocyte. Conditions: timepoint 72 hour.
Turning to `CO[C@@H](C)C(=O)N(Cc1ncc[nH]1)c1cncc(Br)c1`, the “% Inhibition” value is given as 2% and the Z score is -0.29.
Turning to `N[C@@H]1CCN(C(=O)c2cccnc2Oc2cccc(Br)c2)C1`, the “% Inhibition” value was determined as -12% and the Z score is listed as 1.38.
In the same order, the values of `CCCN(CCc1cccs1)C(=O)CCc1cscn1` are -14% and 1.18.
In the same order, the values of `CCC(=O)N1c2ncnn2C(c2ccc(C)cc2)CC1c1ccccc1` (stereo not drawn) are 3% and -0.41.
In the same order, the values of `O=C(CN(CC1CCCO1)C(=O)C1CC1(Cl)Cl)N1CCCC1` (stereo not drawn) are -19% and 1.85.
Regarding `C[C@H]1Cc2ccccc2N1C(=O)Cn1cc(-c2ccn(C)n2)nn1`, the “% Inhibition” value is 6% and the Z score stood at -0.77.
`COCCN1C(=O)c2ccc(C(=O)NCc3ccncc3)cc2C1=O`: the “% Inhibition” value was determined as -3% and the Z score is recorded as 0.39.
Take `Cc1ccc(-c2csc(-c3nc(-c4ccccc4)cs3)n2)c(C)c1`: the “% Inhibition” value amounted to 10% and the Z score is reported as -1.13.
For `COc1cccc(C(=O)N2CCN(C(=O)Cn3cc(Cl)cn3)CC2)c1`, in that order: -4% and 0.42.
For `CC1CCN(c2nccnc2Oc2ccc(C(=O)NCc3ccco3)cc2)CC1`, in that order: -1% and 0.13.
As for `Cc1cccc(Cl)c1C(=O)NC(C1CCNCC1)[C@H]1C[C@H](O)C1` (stereo partly drawn), the “% Inhibition” value worked out at -9% and the Z score is 1.88.
In the same order, the values of `COc1ccc(-c2oc(C)c(C)[n+]2[O-])cc1OC` are 71% and 0.43.
With `COc1ccc(CCc2nc(NC(=O)c3nc(C)sc3C)n[nH]2)cc1OC`, the “% Inhibition” value was found to be 71% and the Z score is reported as -9.67.
On to `CN(C)c1ccc(C(=O)Nc2ccccc2-c2cn3c(n2)CCCC3)nn1`, for which the “% Inhibition” value was -10% and the Z score is reported as 1.93.
For `CCC[N+]1(CC#C[C@@](O)(c2ccccc2)C(C)(CC)CC)CCCCC1`, the “% Inhibition” value amounted to 54% and the Z score was -8.65.
For `O=c1nc2n(nc1-c1ccccc1)C1(CCCCC1)Nc1ccccc1-2`, in that order: -10% and 1.25.
In the same order, the values of `CC(C)c1nc(C(=O)N[C@@H](C)C(N)=O)cs1` are -9% and 1.83.
For `CC(NC(=O)N(C)CC1CCCO1)c1ccc(N2CCOCC2)cc1` (stereo not drawn), in that order: -3% and 0.42.
On to `Cc1cc(N2CCOC[C@@H](O)C2)nc(Nc2cccc(O)c2)n1`, for which the “% Inhibition” value was -4% and the Z score was 0.39.
On to `CN1C(=O)C2(CCN(C(=O)CN3C(=O)OC(C)(C)C3=O)CC2)c2ccccc21`, for which the “% Inhibition” value was found to be -7% and the Z score was 0.88.
For `COCCN1CC[C@H](CN(C)c2ccncn2)C1`, in that order: 1% and -0.2.
For `CN(C)CCNS(=O)(=O)c1c[nH]c2c(Br)cccc12`, in that order: 31% and -3.96.
In the same order, the values of `Cc1cccc2[nH]c(COCC(=O)NC[C@H]3CCCN(C)C3)nc12` are 14% and -1.8.
Consider `COCCN1CCC(CN(Cc2ccncc2)Cc2cc(C)c(C)o2)CC1`, for which the “% Inhibition” value is on record as -30% and the Z score was 4.08.
Regarding `CC(C)(C)OC(=O)N1CCC1CN1CCCC(c2nnc(N)o2)C1` (stereo not drawn), the “% Inhibition” value is recorded as 32% and the Z score is given as -3.65.
`CCc1nc(C#N)cc(N2CCC[C@@H]2CS(C)(=O)=O)n1`: the “% Inhibition” value is reported as -2% and the Z score worked out at 0.21.
In the same order, the values of `CC(C)C(=O)N1CCc2ccc(OCc3nc(C(=O)N(C)Cc4ccccc4)cs3)cc2[C@@H]1c1ccccc1` are 1% and -0.07.
On to `CC(C)c1nnc2c3ccccc3nc(N3CCN(C(=O)c4ccc(Cl)cc4)[C@@H](C)C3)n12`, for which the “% Inhibition” value is -1% and the Z score stood at 0.12.
With `CCC(C)(C)NC(=O)Cn1c(C)ccc(NS(=O)(=O)c2ccc(C)cc2)c1=O`, the “% Inhibition” value turned out to be -4% and the Z score is 0.69.
`Cc1ccccc1C(=O)N(Cc1ccc(F)cc1)c1cccc(CC(=O)NCCN2CCCC2)c1`: the “% Inhibition” value is reported as 6% and the Z score worked out at -0.6.
For `CC(NS(=O)(=O)N(C)C(C)C)C1CCCO1` (stereo not drawn), in that order: -8% and 1.17.
For `CC(NCC(O)Cn1c(-c2ccccc2)c(-c2ccccc2)c2ccc3ccccc3c21)c1ccccc1` (stereo not drawn), in that order: 88% and -10.69.
For `COc1cccc(NC(=O)c2cc(C(=O)Nc3cccc(OC)c3)cc(N3C(=O)c4ccccc4C3=O)c2)c1`, in that order: 18% and -2.84.
For the compound `CC(C)c1ncc(CN(C)S(=O)(=O)N(C)C2CCCCC2)cn1`, the “% Inhibition” value is recorded as -9% and the Z score is 1.04.
In the same order, the values of `COc1ccc(C(=O)N2CCN(C(=O)c3cccnc3)[C@@H](C(=O)N[C@H]3CCCNC3=O)C2)cc1` are -7% and 1.08.
In the case of `Cc1ccc(F)c(NS(=O)(=O)c2cc(-c3ccn[nH]3)oc2C)c1`, the “% Inhibition” value is given as 2% and the Z score is -0.25.
On to `CCn1c(-c2cc(NC(=O)c3cc(C)cc(C)c3)[nH]n2)cc2ccc(OC)cc21`, for which the “% Inhibition” value is reported as 17% and the Z score was found to be -1.96.
For the compound `O=C(O)[C@H]1CCCN(C2CCN(Cc3ccccc3)CC2)C1`, the “% Inhibition” value is -13% and the Z score came to 1.5.
In the same order, the values of `COc1ccc(OC)c(-n2c(-c3ccccc3)cc(C(=O)N3CCN(Cc4ccccc4)CC3)c2C)c1` are -8% and 1.09.
For `Cc1nn(-c2nc3ccccc3[nH]2)c(O)c1CCC(C)C`, in that order: 95% and -12.21.
In the same order, the values of `Cn1ccnc1CN1C[C@@H](F)C[C@H]1CNc1ncnc2c1CCCCC2` are -4% and 0.8.
Regarding `Cc1c(C)n(C[C@@H](O)CNC2CCCC2)c2c(Cl)cccc12`, the “% Inhibition” value is recorded as 48% and the Z score is -6.21.
In the same order, the values of `C[C@H](NC(=O)c1ccco1)c1cc2c(cc1Br)OCCCO2` are 60% and 0.9.
As for `Nc1c2c(nc3c1cnn3-c1cc(F)cc(F)c1)CCCC2=O`, the “% Inhibition” value is -9% and the Z score came to 1.23.
For `CCO[C@H]1CN(C)C[C@@H]1Nc1cc(C)nc(Nc2cccc(O)c2)n1`, in that order: -6% and 1.08.
In the same order, the values of `CC1CN(C(=O)c2cc(F)cc3c(=O)c4cc(F)ccc4[nH]c23)CC(C)O1` (stereo not drawn) are -10% and 1.65.
For `C[C@H]1CN=C2C=C(N3CCN(C(=O)Nc4ccccc4C(F)(F)F)CC3)N=CN21`, in that order: -11% and 1.77.
Take `Cc1n[nH]nc1-c1nc(-c2ccncc2)nn1[C@H]1CCS(=O)(=O)C1`: the “% Inhibition” value is -6% and the Z score is given as 0.87.
For the compound `NC(=O)C1CCN(CCC(=O)N2CCc3cc4ccc3[C@@H]2c2cccc(c2)OCCCNC(=O)c2cc(ccc2O)O4)CC1`, the “% Inhibition” value is 92% and the Z score is on record as -17.59.
In the same order, the values of `COC[C@H]1CCCCN1C(=O)c1ccnc(C2CCCC2)n1` are 7% and -1.03.
For `COC[C@H]1CCN(c2nc(-c3ccccn3)nc3c2CCNCC3)C1`, in that order: -2% and 0.41.
In the same order, the values of `CCc1ccc(CN2CCC[C@H](CNC(=O)c3ccc[nH]3)C2)nc1` are -4% and 0.44.
For `COCCNc1c(-c2ccccc2)nc2sc(C(=O)NCc3cccnc3)c(C)n12`, the “% Inhibition” value is reported as -31% and the Z score is listed as 3.13.
Take `CCS(=O)(=O)C1CCN(Cc2cn(-c3ccc(F)c(Cl)c3)nn2)CC1`: the “% Inhibition” value is 8% and the Z score was determined as -0.85.
Take `CCc1ccc(-c2cc3n(n2)C[C@@](C)(C(=O)NC2CCCCC2)N(c2cc(C)cc(C)c2)C3=O)cc1`: the “% Inhibition” value is given as 71% and the Z score is on record as -11.34.
Turning to `CC(C)C(=O)NCC(=O)N1CC[C@@]2(CCCN(CCCc3ccccc3)C2)C1`, the “% Inhibition” value is reported as -7% and the Z score was 1.41.
In the case of `CCCc1cc(C(=O)N2C[C@@H]3CC[C@H]2CN(C(C)=O)C3)n(C)n1`, the “% Inhibition” value is recorded as 3% and the Z score is reported as -0.61.
Consider `COc1ccc2nc(O)c(CCC(=O)N3CCCC3)cc2c1`, for which the “% Inhibition” value came out at -20% and the Z score stood at 3.74.
In the same order, the values of `CC(C)(C)c1ncc(-c2cc(F)cc3cccnc23)[nH]1` are -16% and 1.82.
In the same order, the values of `CCCN1C(=O)c2ccccc2N2C(=O)CC[C@@]12C(=O)Nc1ccc(OC)cc1` are 88% and -16.69.
For `Cn1nc(-c2nc(-c3cccc(F)c3)no2)c2c1CCN(C(=O)c1cccc(F)c1)C2`, in that order: -7% and 0.84.
Consider `CC(C)c1cc(=O)[nH]c(-n2nc(C3CC3)cc2NC(=O)Cc2ccc(Cl)cc2)n1`, for which the “% Inhibition” value is given as 74% and the Z score is listed as -12.5.
For `CCn1cncc1CNC1CCN(c2ccc3c(c2)CCC3)CC1`, in that order: -14% and 1.42.
`COCC(O)CN1CCC(NC2CCCc3cc(F)ccc32)CC1` (stereo not drawn): the “% Inhibition” value worked out at 1% and the Z score is on record as -0.12.
For `Cc1cnccc1NCCNC1CCN(c2ccc3c(c2)CCC3)CC1`, in that order: 85% and -13.14.
In the same order, the values of `CCC1CN(C(=O)NCc2cc(OC)no2)CC(C)O1` (stereo not drawn) are -11% and 2.2.
In the case of `COc1ccc2c(/C=C/c3cc[n+](C)cc3)cn(Cc3ccccc3)c2c1`, the “% Inhibition” value was 68% and the Z score was -6.36.
Take `COc1cc(C=C(C(=O)Nc2ccccc2F)C(=O)Nc2ccccc2F)ccc1OCC(=O)Nc1cccc(C(F)(F)F)c1`: the “% Inhibition” value was found to be 80% and the Z score was 1.63.
For `Cc1cncc(C(=O)NC[C@@H](CO)Cc2ccc(Cl)cc2)c1`, in that order: -7% and 0.93.
`Cc1c(C2=NO[C@H]3C(=O)N(c4ccc(Cl)cc4)C(=O)[C@@H]23)cnn1C`: the “% Inhibition” value is on record as -7% and the Z score stood at 1.
In the same order, the values of `COc1ccc(CCNC(=O)c2cnn3c4c(cnc23)C[C@@H](C)CC4)cc1OC` are 61% and -4.54.
In the same order, the values of `CCN(CC)C[C@H](O)COc1ccc(Cl)cc1Cl` are 9% and -1.14.
On to `Fc1ccccc1N1CCN(C2CCN(Cc3ccncc3)CC2)CC1`, for which the “% Inhibition” value is recorded as 20% and the Z score is reported as -2.44.
Take `CC1(C)C2CCC(C2)C1CC1OCC(C[N+]2(Cc3ccccc3)CCCCC2)O1` (stereo not drawn): the “% Inhibition” value is on record as -7% and the Z score was determined as 1.37.
For `COc1ccc2cc1Oc1cccc(c1)CO[C@H]1CCN(C(=O)CN3CCC(O)CC3)C[C@H]1NC(=O)CC2`, in that order: -23% and 2.88.
In the same order, the values of `CCCN(C(=O)Nc1cc(Cl)ccc1OC)c1nc(-c2ccc(C3CCCCC3)cc2)cs1` are -14% and 2.04.
For the compound `CC(=O)Nc1c(-c2ccc(F)cc2)c(C)nn1-c1ccc(C(=O)Nc2cccc(F)c2)cc1`, the “% Inhibition” value is -5% and the Z score is recorded as 0.93.
With `O=C(Cn1cc(S(=O)(=O)N2CCOCC2)ccc1=O)Nc1ccc(F)cc1Cl`, the “% Inhibition” value was 4% and the Z score is listed as -0.76.
For the compound `N#C[C@@H](C(=O)c1cc2ccccc2[nH]1)c1nc2ccccc2s1`, the “% Inhibition” value stood at 16% and the Z score is given as -2.03.
For `O=C(CCCc1ccccc1)Nc1cc(C2CC2)nn1-c1nc(-c2ccccc2)cc(=O)[nH]1`, in that order: 54% and -8.76.
On to `Cc1cc(N2CCC(C)CC2)nc2ccc(NC(=O)c3cccnc3)cc12`, for which the “% Inhibition” value is 18% and the Z score is reported as -2.1.
For `Cc1ccc(CCC(=O)NC(c2ccccc2)C(C)C(=O)O)o1` (stereo not drawn), in that order: 5% and -0.67.
For `COCCN1C(=O)[C@@H]2C(Cc3ccc(O)cc3)NC3(C(=O)Nc4c(C)cc(C)cc43)[C@@H]2C1=O` (stereo partly drawn), in that order: -3% and 0.41.
Consider `CCN(CC)CCNCc1cccc(Cl)c1Cl`, for which the “% Inhibition” value is -2% and the Z score is given as 0.28.
